This is an account of results in ChEMBL document CHEMBL5308504, “Tm Shift (DSF) assay results for EUbOPEN Chemogenomics Library” (2023).

Details in all cases: Compound concentration 20.0 uM, Protein concentration 2.0 uM, Result type QC Liability
Experiment [1] addresses Tyrosine-protein kinase ABL1 (Homo sapiens) (UniProt P00519).
Experiment [2] concerns the target Cyclin-dependent kinase 2 (Homo sapiens) (UniProt P24941).
In experiment [3] the target is Casein kinase I isoform delta (Homo sapiens) (UniProt P48730).
Experiment [4] concerns the target Glycogen synthase kinase-3 beta (Homo sapiens) (UniProt P49841).
In experiment [5] the target is Mitogen-activated protein kinase 1 (Homo sapiens) (UniProt P28482).
The target in experiment [6] is T1, Aurora kinase A (Homo sapiens) (UniProt O14965).
T1 sequence (whole entry): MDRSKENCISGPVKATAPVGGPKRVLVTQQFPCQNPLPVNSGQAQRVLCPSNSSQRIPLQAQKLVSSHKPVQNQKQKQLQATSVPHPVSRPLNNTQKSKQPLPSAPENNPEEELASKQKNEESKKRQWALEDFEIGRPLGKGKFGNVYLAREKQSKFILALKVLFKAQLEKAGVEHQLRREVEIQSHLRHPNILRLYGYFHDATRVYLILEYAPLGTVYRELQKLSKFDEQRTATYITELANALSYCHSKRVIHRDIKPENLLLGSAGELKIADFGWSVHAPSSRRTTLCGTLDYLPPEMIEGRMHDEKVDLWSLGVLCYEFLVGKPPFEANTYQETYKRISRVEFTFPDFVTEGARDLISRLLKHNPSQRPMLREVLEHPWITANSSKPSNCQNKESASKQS

The target in experiment [7] is T2, Transcription intermediary factor 1-alpha (Homo sapiens) (UniProt O15164).
T2 sequence (whole entry): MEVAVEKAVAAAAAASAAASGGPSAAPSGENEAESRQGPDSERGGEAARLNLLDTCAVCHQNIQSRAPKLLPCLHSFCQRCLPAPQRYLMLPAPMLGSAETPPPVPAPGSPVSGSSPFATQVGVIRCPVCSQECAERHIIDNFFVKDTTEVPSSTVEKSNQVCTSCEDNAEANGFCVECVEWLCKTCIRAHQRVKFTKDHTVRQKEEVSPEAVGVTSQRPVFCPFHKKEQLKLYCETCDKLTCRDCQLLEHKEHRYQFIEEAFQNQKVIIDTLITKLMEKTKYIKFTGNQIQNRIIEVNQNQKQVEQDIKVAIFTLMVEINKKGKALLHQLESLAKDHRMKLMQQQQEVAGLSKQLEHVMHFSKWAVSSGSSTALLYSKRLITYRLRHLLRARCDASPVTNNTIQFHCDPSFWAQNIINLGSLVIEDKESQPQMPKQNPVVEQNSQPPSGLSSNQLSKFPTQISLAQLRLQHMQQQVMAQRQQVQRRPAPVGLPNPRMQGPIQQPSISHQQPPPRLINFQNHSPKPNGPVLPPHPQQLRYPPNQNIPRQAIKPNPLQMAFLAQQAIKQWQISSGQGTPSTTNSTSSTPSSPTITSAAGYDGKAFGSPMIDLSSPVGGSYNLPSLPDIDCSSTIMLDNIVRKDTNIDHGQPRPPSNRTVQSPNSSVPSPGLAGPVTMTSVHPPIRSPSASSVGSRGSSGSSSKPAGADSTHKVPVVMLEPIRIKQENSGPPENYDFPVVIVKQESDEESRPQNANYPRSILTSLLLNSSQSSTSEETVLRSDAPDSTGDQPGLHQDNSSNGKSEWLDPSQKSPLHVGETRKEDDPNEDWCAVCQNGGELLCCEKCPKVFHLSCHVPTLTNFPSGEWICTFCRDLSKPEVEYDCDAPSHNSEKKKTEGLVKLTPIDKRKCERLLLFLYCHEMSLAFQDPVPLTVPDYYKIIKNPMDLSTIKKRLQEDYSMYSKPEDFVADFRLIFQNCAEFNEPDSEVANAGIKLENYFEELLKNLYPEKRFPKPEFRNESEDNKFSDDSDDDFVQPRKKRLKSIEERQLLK

Tyrosine-protein kinase ABL1 (Homo sapiens), sequence (P00519 whole entry): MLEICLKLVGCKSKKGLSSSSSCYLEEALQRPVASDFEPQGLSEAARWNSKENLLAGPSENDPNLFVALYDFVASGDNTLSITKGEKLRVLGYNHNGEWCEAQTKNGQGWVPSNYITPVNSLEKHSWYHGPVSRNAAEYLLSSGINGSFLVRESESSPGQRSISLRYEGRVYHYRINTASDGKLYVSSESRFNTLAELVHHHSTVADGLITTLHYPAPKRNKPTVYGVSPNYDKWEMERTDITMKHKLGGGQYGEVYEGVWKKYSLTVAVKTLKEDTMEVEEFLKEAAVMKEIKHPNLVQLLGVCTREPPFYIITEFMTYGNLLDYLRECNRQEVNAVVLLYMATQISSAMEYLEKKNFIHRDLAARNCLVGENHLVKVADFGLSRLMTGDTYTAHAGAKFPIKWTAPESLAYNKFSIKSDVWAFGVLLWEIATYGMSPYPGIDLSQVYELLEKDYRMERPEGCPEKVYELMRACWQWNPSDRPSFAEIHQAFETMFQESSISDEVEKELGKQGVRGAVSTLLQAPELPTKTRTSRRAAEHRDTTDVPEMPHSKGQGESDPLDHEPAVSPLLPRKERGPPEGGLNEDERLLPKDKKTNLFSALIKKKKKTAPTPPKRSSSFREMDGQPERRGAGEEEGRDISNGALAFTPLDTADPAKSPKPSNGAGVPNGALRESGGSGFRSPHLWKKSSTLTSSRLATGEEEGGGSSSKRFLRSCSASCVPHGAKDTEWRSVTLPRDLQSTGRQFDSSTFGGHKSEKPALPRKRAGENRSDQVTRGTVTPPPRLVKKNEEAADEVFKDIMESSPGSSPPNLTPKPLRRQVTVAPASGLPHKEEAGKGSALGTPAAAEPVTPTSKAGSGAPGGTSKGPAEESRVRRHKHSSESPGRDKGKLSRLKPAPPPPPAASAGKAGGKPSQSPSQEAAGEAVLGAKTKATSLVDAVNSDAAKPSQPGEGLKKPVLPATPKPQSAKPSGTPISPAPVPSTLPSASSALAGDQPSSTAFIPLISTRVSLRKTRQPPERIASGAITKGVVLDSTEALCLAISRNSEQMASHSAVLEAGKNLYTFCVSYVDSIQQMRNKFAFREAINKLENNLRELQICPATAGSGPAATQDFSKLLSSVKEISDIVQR
Mitogen-activated protein kinase 1 (Homo sapiens), sequence (P28482 whole entry): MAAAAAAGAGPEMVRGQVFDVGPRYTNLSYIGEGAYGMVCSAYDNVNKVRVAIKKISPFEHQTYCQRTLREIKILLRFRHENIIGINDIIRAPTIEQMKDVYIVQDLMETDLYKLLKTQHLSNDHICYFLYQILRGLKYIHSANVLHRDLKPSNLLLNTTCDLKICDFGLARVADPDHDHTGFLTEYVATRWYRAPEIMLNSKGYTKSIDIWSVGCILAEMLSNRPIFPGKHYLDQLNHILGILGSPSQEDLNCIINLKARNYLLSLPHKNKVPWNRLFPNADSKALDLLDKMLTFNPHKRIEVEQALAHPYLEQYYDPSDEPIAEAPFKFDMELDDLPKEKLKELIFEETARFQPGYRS
Glycogen synthase kinase-3 beta (Homo sapiens), sequence (P49841 whole entry, looked up): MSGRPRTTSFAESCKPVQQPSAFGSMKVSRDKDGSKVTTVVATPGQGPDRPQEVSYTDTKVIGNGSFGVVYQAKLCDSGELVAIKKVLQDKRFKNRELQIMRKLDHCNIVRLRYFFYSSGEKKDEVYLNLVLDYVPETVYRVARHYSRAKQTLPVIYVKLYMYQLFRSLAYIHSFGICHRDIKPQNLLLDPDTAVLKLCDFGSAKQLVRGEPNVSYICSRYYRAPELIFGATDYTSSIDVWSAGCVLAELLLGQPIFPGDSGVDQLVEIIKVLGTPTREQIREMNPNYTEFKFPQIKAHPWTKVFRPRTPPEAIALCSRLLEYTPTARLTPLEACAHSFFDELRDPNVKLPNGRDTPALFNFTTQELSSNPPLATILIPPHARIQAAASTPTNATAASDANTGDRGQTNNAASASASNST
Casein kinase I isoform delta (Homo sapiens), sequence (P48730 whole entry, looked up, canonical isoform): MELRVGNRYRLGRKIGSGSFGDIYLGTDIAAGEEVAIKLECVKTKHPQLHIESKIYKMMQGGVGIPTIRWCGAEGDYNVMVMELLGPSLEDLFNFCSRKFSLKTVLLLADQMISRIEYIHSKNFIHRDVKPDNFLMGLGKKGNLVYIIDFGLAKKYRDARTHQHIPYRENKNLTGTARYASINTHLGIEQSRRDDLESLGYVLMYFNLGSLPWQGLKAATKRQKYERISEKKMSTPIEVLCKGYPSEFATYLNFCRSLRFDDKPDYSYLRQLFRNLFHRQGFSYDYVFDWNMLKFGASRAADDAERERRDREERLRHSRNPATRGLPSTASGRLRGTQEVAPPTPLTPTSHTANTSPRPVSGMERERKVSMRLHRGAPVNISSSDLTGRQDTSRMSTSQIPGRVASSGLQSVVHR

Broadly, the ΔTm is the change in melting temperature against a reference sample. Turning to `Clc1ccccc1C(c1ccccc1)(c1ccccc1)n1cccn1`, the ΔTm is 0.43 °C in experiment [1]; 0.09 °C in experiment [2]; -0.01 °C in experiment [3]; -0.43 °C in experiment [4]; 0.22 °C in experiment [5]; -0.47 °C in experiment [6]. In addition, the ΔTm in experiment [7] was -0.54 °C.
Consider `CCOP(=O)(OCC)C(=Cc1cc(C(C)(C)C)c(O)c(C(C)(C)C)c1)P(=O)(OCC)OCC`, for which the ΔTm in experiment [1] is -0.09 °C; in experiment [2], 0.15 °C; in experiment [3], 0.17 °C; in experiment [4], -0.29 °C; in experiment [5], 0.15 °C; in experiment [6], -1.17 °C. Also, the ΔTm in experiment [7] is -3.9 °C.
Consider `CNc1nc(-c2cc(C(=O)N3CCN(Cc4ccc(Cl)cc4)CC3)c(Cl)cn2)cs1`, for which the ΔTm was -0.06 °C in experiment [1]; 0.89 °C in experiment [2]; 0.17 °C in experiment [3]; 0.59 °C in experiment [4]; 0.23 °C in experiment [5]; -0.18 °C in experiment [6]. The ΔTm in experiment [7] is 0.39 °C.
With `CC[C@H]1[C@@H](O)[C@@H]2[C@H](CC[C@]3(C)[C@@H]([C@H](C)CCC(=O)O)CC[C@@H]23)[C@@]2(C)CC[C@@H](O)C[C@@H]12`, the ΔTm in experiment [1] was -0.12 °C; in experiment [2], -0.27 °C; in experiment [3] it was 0.56 °C; in experiment [4], -0.92 °C; in experiment [5] it was -0.09 °C; in experiment [6], -1.71 °C. In addition, the ΔTm in experiment [7] was -1.62 °C.
As for `OCC1OC(n2cnc3cc(Cl)c(Cl)cc32)C(O)C1O` (centres undefined), the shift in melting temperature (ΔTm) was 0.32 °C in experiment [1]; 1.91 °C in experiment [3]; 0.18 °C in experiment [4]; 0.27 °C in experiment [5]; 0.42 °C in experiment [6]; -1.91 °C in experiment [7].
On to `O=C(NCCN1CCC2(CC1)C(=O)NCN2c1cccc(F)c1)c1ccc2ccccc2c1`, for which the ΔTm is -0.28 °C in experiment [1]; 0.17 °C in experiment [2]; 0.58 °C in experiment [3]; -0.14 °C in experiment [4]; 0.08 °C in experiment [5]; 0.16 °C in experiment [6]. Moreover, in experiment [7], the ΔTm came to 0.18 °C.
With `Cc1ccc2c(N)c(C(=O)NC3CCc4cc(N5CC6CCC(C5)N6)ccc4C3)sc2n1` (centres undefined), the ΔTm was 0.14 °C in experiment [1]; -0.27 °C in experiment [2]; 0.27 °C in experiment [3]; -0.23 °C in experiment [4]; 0.3 °C in experiment [5]; -0.05 °C in experiment [6]. For the same molecule, the ΔTm in experiment [7] was -1.89 °C.
As to `Cn1ncc(-c2nc(N[C@H]3CC[C@H](N)CC3)ncc2Cl)c1CC1CC1`, the ΔTm in experiment [1] amounted to 0.41 °C; in experiment [2], 12.7 °C; in experiment [3] it was 9.79 °C; in experiment [4], 9.59 °C; in experiment [5], 2.41 °C; in experiment [6], 2.45 °C. Moreover, the ΔTm in experiment [7] is -3.6 °C.
As for `C[C@@H](CN1CC[C@@]2(C)c3cccc(O)c3C[C@@H]1C2(C)C)OCc1ccccc1`, the ΔTm is -0.13 °C in experiment [1]; 0.59 °C in experiment [2]; 0.25 °C in experiment [3]; -1.13 °C in experiment [4]; 0.48 °C in experiment [5]; 0.13 °C in experiment [6]. Besides, the ΔTm in experiment [7] came out at 0.17 °C.
As for `CN1CCN(C(=O)Cc2ccc(N/C(=C3\C(=O)Nc4cc(Cl)ccc43)c3ccccc3)cc2)CC1`, the ΔTm is 8.52 °C in experiment [1]; 1.7 °C in experiment [2]; 1.29 °C in experiment [3]; 6.21 °C in experiment [4]; -0.19 °C in experiment [5]; 1.19 °C in experiment [6]. In addition, the ΔTm in experiment [7] was -2.36 °C.
In the case of `CO[C@H](C)CN1CC[C@]2(C)c3cccc(O)c3C[C@H]1C2(C)C`, the ΔTm in experiment [1] was 0.1 °C; in experiment [2], 0.52 °C; in experiment [3], 0.27 °C; in experiment [4] it was -0.29 °C; in experiment [5], -0.17 °C; in experiment [6] it was -0.21 °C. Further, the ΔTm in experiment [7] was determined as 0.19 °C.
With `C=CC(=O)N1CCC[C@@H](n2nc(-c3ccc(Oc4ccccc4)cc3)c3c(N)ncnc32)C1`, the ΔTm in experiment [1] is 2.63 °C; in experiment [2], 0.83 °C; in experiment [3], 0.7 °C; in experiment [4] it was -1.96 °C; in experiment [5], -6.31 °C; in experiment [6], 6.21 °C. In experiment [7], the ΔTm is -4.01 °C.
Consider `CCC(=O)O[C@@H](OP(=O)(CCCCc1ccccc1)CC(=O)N1C[C@H](C2CCCCC2)C[C@H]1C(=O)O)C(C)C` (some centres undefined), for which the ΔTm is 0.01 °C in experiment [1]; 0.46 °C in experiment [2]; -0.25 °C in experiment [3]; -0.61 °C in experiment [4]; 0.22 °C in experiment [5]; -1.22 °C in experiment [6]. Moreover, in experiment [7], the ΔTm was -3.14 °C.
For the molecule `C[C@@H]1CC[C@@]2(OC1)O[C@H]1[C@@H](O)[C@H]3[C@@H]4CC[C@H]5C[C@@H](O[C@@H]6O[C@H](CO)[C@H](O[C@@H]7O[C@H](CO)C(O)[C@H](O[C@@H]8OC[C@@H](O)[C@H](O)[C@H]8O)[C@H]7O[C@@H]7O[C@H](CO)[C@H](O)[C@H](O[C@@H]8O[C@H](CO)[C@@H](O)[C@H](O)[C@H]8O)[C@H]7O)[C@H](O)[C@H]6O)[C@H](O)C[C@]5(C)[C@H]4CC[C@]3(C)[C@H]1[C@@H]2C` (some centres undefined), the ΔTm was 0.2 °C in experiment [1]; 0.55 °C in experiment [2]; 0.07 °C in experiment [3]; -0.93 °C in experiment [4]; 0.27 °C in experiment [5]; -0.73 °C in experiment [6]. For the same molecule, the ΔTm in experiment [7] is -3.45 °C.
As for `C[C@]12CC[C@@H]3c4ccc(C(N)=O)cc4CC[C@H]3[C@@H]1CC=C2c1cncc(F)c1`, the ΔTm in experiment [1] was 0.15 °C; in experiment [2], -0.32 °C; in experiment [3], -4.77 °C; in experiment [4], 0 °C; in experiment [5], 0.35 °C; in experiment [6] it was 2.37 °C. In addition, in experiment [7], the ΔTm amounted to 0.2 °C.
For the molecule `Cc1nnc2n1-c1sc3c(c1C(c1ccccc1Cl)=NC2)C[C@@H](C(=O)N1CCOCC1)C3`, the ΔTm in experiment [1] was 0.78 °C; in experiment [2] it was 0.74 °C; in experiment [3], 0.17 °C; in experiment [4], 0.5 °C; in experiment [5], 0.3 °C; in experiment [6] it was 0.11 °C. Besides, the shift in melting temperature (ΔTm) in experiment [7] was -0.75 °C.
For the molecule `CO[C@@H](C)CN1CC[C@]2(C)c3cc(O)ccc3C[C@H]1C2(C)C`, the ΔTm in experiment [1] was 0.73 °C; in experiment [2] it was 0.61 °C; in experiment [3] it was 0.53 °C; in experiment [4] it was -0.14 °C; in experiment [5] it was 0.27 °C; in experiment [6], -0.25 °C. For the same molecule, the ΔTm in experiment [7] stood at 0.53 °C.
For `Cc1cc(Cl)ccc1S(=O)(=O)NC[C@H]1C2CCC(CC2)[C@@H]1/C=C\CCCC(=O)O`, the ΔTm in experiment [1] is -0.05 °C; in experiment [2], -0.53 °C; in experiment [3], -0.27 °C; in experiment [4], -1.54 °C; in experiment [5] it was 0.13 °C; in experiment [6], -0.34 °C. Moreover, the ΔTm in experiment [7] is -0.51 °C.
As for `C[C@H](CCC(=O)O)[C@H]1CC[C@H]2[C@@H]3CC[C@@H]4C[C@H](O)CC[C@]4(C)[C@H]3CC[C@]12C`, the ΔTm in experiment [1] is -0.82 °C; in experiment [2], -1.65 °C; in experiment [3] it was -3.52 °C; in experiment [4], -3.06 °C; in experiment [5], -0.88 °C; in experiment [6], -4.37 °C. Besides, the ΔTm in experiment [7] is -5.96 °C.
For the molecule `Cc1nnc2n1-c1sc(CCC(=O)N3CCOCC3)cc1C(c1ccccc1Cl)=NC2`, the ΔTm in experiment [1] was 0.15 °C; in experiment [2], 0.99 °C; in experiment [3], 0.34 °C; in experiment [4] it was -0.2 °C; in experiment [5] it was 0.13 °C; in experiment [6], 0.01 °C. In experiment [7], the ΔTm was determined as 0.29 °C.
